This is a sample that favours compounds with a hit; in the whole collection about 6.2% have one here.
Mot1-301 SUMO = SUMOylation pathway inhibition by Mot1-301 growth rescue; S. cerevisiae Mot1-301 growth rescue, ATP luminescence, 38.5C; percent above DMSO median, 100 means doubled; growth rescue, % at 18.8 µM; actives 1% (n = 320,000); AID 2716;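 active = every valid replicate shows activation above 250% relative to neutral control wells; inactive = the rest, any valid replicate at or below 250%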
H9c2 protect = myocardial damage modulation in H9c2 cells; AID 588492; H9c2 cardiomyocytes, H2O2 injury protection, ATPLite, 2 h; actives 0.63% (n = 360,000); protection from H2O2 cell death, % at 20 µM;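 active = compounds giving at least 50% protection of heart cells from peroxide-induced death in the single-dose screen, raw or plate-pattern-corrected value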
AHR act = activators of human aryl hydrocarbon receptor | activation, % at 5 µM | P35869 | AID 2796 | AHR-responsive luciferase reporter cells, luminescence | actives 2.5% (n = 320,000); in the data active = activation above about 47%
Target sequence (P35869 whole entry, looked up): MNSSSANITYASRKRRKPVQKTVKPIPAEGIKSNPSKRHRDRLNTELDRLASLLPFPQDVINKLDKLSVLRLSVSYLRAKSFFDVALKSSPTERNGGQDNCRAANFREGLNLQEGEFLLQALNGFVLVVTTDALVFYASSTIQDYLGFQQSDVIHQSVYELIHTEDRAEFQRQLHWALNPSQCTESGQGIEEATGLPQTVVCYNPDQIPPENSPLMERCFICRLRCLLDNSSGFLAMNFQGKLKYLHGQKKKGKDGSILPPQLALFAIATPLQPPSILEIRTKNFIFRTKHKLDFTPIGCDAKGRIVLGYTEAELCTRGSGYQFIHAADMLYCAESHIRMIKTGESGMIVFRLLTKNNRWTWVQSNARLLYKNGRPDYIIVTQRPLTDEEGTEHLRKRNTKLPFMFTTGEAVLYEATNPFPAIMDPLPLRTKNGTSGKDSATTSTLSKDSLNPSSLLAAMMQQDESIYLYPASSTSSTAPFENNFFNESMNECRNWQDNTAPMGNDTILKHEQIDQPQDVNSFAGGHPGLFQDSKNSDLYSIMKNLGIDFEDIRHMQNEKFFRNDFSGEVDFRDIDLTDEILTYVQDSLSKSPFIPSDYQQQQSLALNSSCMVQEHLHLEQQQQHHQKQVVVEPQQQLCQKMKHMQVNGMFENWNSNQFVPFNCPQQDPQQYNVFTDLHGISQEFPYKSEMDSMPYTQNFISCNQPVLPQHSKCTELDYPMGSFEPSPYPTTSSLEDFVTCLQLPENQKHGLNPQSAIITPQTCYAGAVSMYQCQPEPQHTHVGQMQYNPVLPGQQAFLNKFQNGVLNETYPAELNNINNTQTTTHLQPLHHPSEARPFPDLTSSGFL
AI-2 QS mod = modulates the Vibrio harveyi AI-2 quorum sensing system. Vibrio harveyi JMH597 AI-2 luminescence/OD600 ratio, 9 h; stronger effect = lower value; strain lacks LuxN and CqsS sensors; 0 = neutral-control median. actives 0.4% (n = 300,000). activity change, % at 7.5 µM; in the data active = activity change below about -75%, passing the limit was not always enough;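 also: luminescence divided by OD600 gain over 9 h not by final OD600 alone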
GRIN3A LBD mod = modulates the human NR3A ligand-binding domain. Tm shift relative to glycine control, % at 25 µM. NR3A LBD differential scanning fluorimetry, Tm shift; 0% = protein alone, 100% = glycine-bound protein. actives 2.5% (n = 340,000);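 active = melting temperature shift of at least 10% of the positive control shift, at one fixed dose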
NTR1 ag = NTR1 (human) agonism; P30989; NTR1-U2OS beta-arrestin-GFP spot imaging, agonist mode; activation, % at 20 µM; actives 0.17% (n = 330,000); AID 493036;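 active = activation at or above 40% of the spot to cytoplasm intensity ratio, with at least 20 cells analyzed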
Mot1 SUMO dose = SUMO pathway inhibitors in yeast Mot1-301 growth; shares compounds with Mot1-301 SUMO; S. cerevisiae Mot1-301 galactose growth, ATP luminescence, 24 h; -100 = growth of slx-deleted rescue strain; growth activity, percent, % at 42 µM; 2,300 tested, under 10 active; AID 493004;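 active = Signal drops as the depositor expects, and the fitted half-maximal dose is no more than ten times the top valid tested dose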;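 also: more negative values mean stronger growth rescue toward the control strain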
Of the large screens only hits and unclear results are named; the others gave an inactive call (follow-up assays come after a bar, where shown).

CCOC(=O)C1CCN(CC(=O)Nc2cc(S(=O)(=O)N3CCCCC3)ccc2Cl)CC1	none (no result: Mot1-301 SUMO, AHR act, AI-2 QS mod)
COc1ccc(-n2ncc3c2CC(C)(C)CC3NC(=O)CN2CCOC2=O)cc1 (stereo not given)	none (no result: AHR act)
O=C(CSc1nnc(-c2ccccc2Cl)o1)Oc1ccc(Br)cc1	Mot1-301 SUMO 500.7 | Mot1 SUMO dose inactive
COc1ccc(NC(=O)c2cc(S(=O)(=O)Nc3ccc(OC)cc3)cs2)cc1	Mot1-301 SUMO 527 | Mot1 SUMO dose inactive
O=C(Cc1ccc(Cl)cc1Cl)OCC(=O)c1ccc[nH]1	Mot1-301 SUMO 580.6 | Mot1 SUMO dose inactive
Cn1c(-c2ccc3c(c2)OCO3)cnc1NC(=O)CCC(=O)NCCc1ccccc1	Mot1-301 SUMO 676 | Mot1 SUMO dose inactive
O=c1c2ccccc2nc(SCc2ccc([N+](=O)[O-])cc2)n1CCCO	Mot1-301 SUMO 464.0 | Mot1 SUMO dose inactive
NC(=S)NC(c1ccccc1)c1ccncc1 (stereo not given)	none
O=C(Cn1c2[n+](c3ccc(C(F)(F)F)cc31)CCCCC2)Nc1ccc(Br)cc1	none
CCOc1ccccc1NC(=O)C(=O)CC(=O)c1ccc(OC)cc1	none
CC(C)(C)C1c2[nH]c3ccccc3c2CCN1Cc1cccc(OCCO)c1 (stereo not given)	Mot1-301 SUMO 710.1 | Mot1 SUMO dose inactive
O=C(CS(=O)c1ccc(C(F)(F)F)cc1[N+](=O)[O-])Oc1ccc(Cl)cc1 (stereo not given)	Mot1-301 SUMO 380.3 | Mot1 SUMO dose inactive
CCOC(=O)NC1(Nc2ccc(C)cc2)Oc2ccccc2O1	Mot1-301 SUMO 444.6 | Mot1 SUMO dose inactive
COC(=O)[C@@H](NC(=O)Nc1ccc(S(N)(=O)=O)cc1)C(C)C	Mot1-301 SUMO 373.3 | Mot1 SUMO dose inactive
CN(C)c1ccc2nc3ccc(=[N+](C)C)cc-3sc2c1	Mot1-301 SUMO 556.5 | Mot1 SUMO dose inactive
CCOC(=O)C1ON2CCCCC2C1(O)C(F)(F)F (stereo not given)	Mot1-301 SUMO 528.2 | Mot1 SUMO dose inactive
CCOC(=O)c1[nH]c(C)c(C(=O)OCc2ccc(C)cc2)c1C	none
O=C1c2ccccc2S(=O)(=O)N1Cc1cc(=O)n2ccsc2n1	Mot1-301 SUMO 383 | Mot1 SUMO dose inactive
CC1CCCCN1CCNC(=O)c1cc2c(-c3ccccc3F)nn(C)c2s1 (stereo not given)	none
COc1ccc(NC(=O)Nc2ccccc2C(=O)N2CCCC2)cc1	Mot1-301 SUMO 739 | Mot1 SUMO dose inactive
COc1cccc(-n2c(Cc3cc(=O)[nH]c(=O)[nH]3)nnc2SCc2cccnc2)c1	Mot1-301 SUMO 511.3 | Mot1 SUMO dose inactive
CCCCn1c(=O)[nH]c(=O)c2c1nc(COc1ccc(C#N)cc1)n2CCC	Mot1-301 SUMO 404 | Mot1 SUMO dose inactive
Cn1cc(CNC(=O)C2CCC(=O)N(Cc3ccc(Cl)cc3)C2)cn1 (stereo not given)	none
CC(=O)Nc1cccc(-c2ccnc3c2CC(C(=O)Nc2ccc(Cl)cc2)O3)c1 (stereo not given)	none (no result: Mot1-301 SUMO, AHR act, AI-2 QS mod, GRIN3A LBD mod, NTR1 ag)
O=C(CN1CCN(c2nc(-c3ccccc3)cs2)CC1)NNC(=O)c1ccc(Br)cc1	Mot1-301 SUMO 656 | Mot1 SUMO dose inactive
Cc1ccc(NC(=O)C2CCN(S(=O)(=O)c3ccc4c(c3)CCCC(=O)N4)CC2)cc1N(C)C	none
CC(=O)c1ccc(N2CCN(CC(=O)Nc3cc(C)on3)CC2)cc1	Mot1-301 SUMO 483.1 | Mot1 SUMO dose inactive
C/C(=N\N=C(c1ccccc1)c1ccccc1)c1ccco1	Mot1-301 SUMO 576.4 | Mot1 SUMO dose inactive
Cc1ccc2c(c1)c1c(n2CC(O)CN2CCOCC2)CCCC1 (stereo not given)	none (no result: H9c2 protect, GRIN3A LBD mod)
Cc1nc2ccccc2c(=O)n1CC(=O)N1CCOCC1	Mot1-301 SUMO 687 | Mot1 SUMO dose inactive
O=C(O)c1cccc(NC(=O)c2ccc(CN3C(=O)c4ccccc4C3=O)cc2)c1	none (no result: AI-2 QS mod)
CN1C(=O)c2cccc3c(Cl)ccc(c23)C1=O	Mot1-301 SUMO 610 | Mot1 SUMO dose inactive
O=C(NCc1ccco1)c1ccc(COc2ccccc2[N+](=O)[O-])o1	none
CCOc1ccc(NC(=O)CN2C(=O)NC3(CCCCCC3)C2=O)cc1	none (no result: AI-2 QS mod)
Cc1cc(NC(=O)COC(=O)[C@@H]2CCCN2C(=O)c2cccs2)no1	none (no result: Mot1-301 SUMO, AHR act, AI-2 QS mod, NTR1 ag)
CC(=O)Nc1cccc(/C(C)=N/NC(=O)c2ccc(Cl)cc2Cl)c1	none
COc1cc(C(=O)OCC(=O)NCCC2=CCCCC2)cc(OC)c1OC	none (no result: Mot1-301 SUMO, AHR act, AI-2 QS mod)
COc1ccc2ncccc2c1Cc1c(OC)ccc2ncccc12	none (no result: Mot1-301 SUMO, AHR act, AI-2 QS mod, NTR1 ag)
COc1ccc(Cl)c(NC(=O)Cn2nnc(-c3ccccc3N)n2)c1	none
CC1=C(C(=O)OCc2ccccc2)C(c2cccc(F)c2)NC(=O)N1 (stereo not given)	Mot1-301 SUMO 611.2 | Mot1 SUMO dose inactive
COc1ccc(OC)c(CCNC(=O)c2ccc3c(c2)N(Cc2ccc(F)cc2)CCS3)c1	Mot1-301 SUMO 365 (no result: AI-2 QS mod) | Mot1 SUMO dose inactive
COCCn1c(SCC(=O)Nc2nc3ccccc3s2)nnc1-c1ccoc1C	Mot1-301 SUMO 600.9 | Mot1 SUMO dose inactive
O=C(O)CSc1nnc(-c2ccc(Cl)cc2Cl)n1Cc1ccccc1	none
CCOC(=O)c1ccc(NC(=O)NCc2ccncc2)cc1	Mot1-301 SUMO 507.3 | Mot1 SUMO dose inactive
CC[n+]1c(/C=C/N(C)c2ccccc2)n(-c2ccccc2)c2ccc(-c3nc4ccccc4s3)cc21	Mot1-301 SUMO 501 | Mot1 SUMO dose inactive
O=C(Cn1nc(C(F)(F)F)c2c1CCCC2)N1CCOCC1	Mot1-301 SUMO 772 | Mot1 SUMO dose inactive
C#CCN(C(=O)c1ccc(OC)c(OC2CCN(C(C)C)CC2)c1)C1CCCCC1	none (no result: AHR act)
O=C(NC1CCCCC1)c1ccc2snnc2c1	Mot1-301 SUMO 528.9 (no result: AI-2 QS mod) | Mot1 SUMO dose inactive
O=C(NC(Cc1ccc(O)cc1)C(=O)N=Nc1c(O)[nH]c2ccccc12)c1ccccc1 (stereo not given)	none (no result: Mot1-301 SUMO, AHR act, AI-2 QS mod, NTR1 ag)
Cc1cc(Cl)ccc1OCc1cn2cccnc2n1	none
COC(=O)c1ccc(CNC(=O)c2ccc(S(=O)(=O)N3CCCC(C)C3)cc2)cc1 (stereo not given)	none (no result: AI-2 QS mod)
O=C(Nc1cc(Cl)ccc1-n1cncn1)c1cncc(Br)c1	none
Cc1cc(NC(=O)c2cccc3ccccc23)cc(C)c1OCC(=O)N1CCOCC1	none
O=C(N/N=C/c1ccc([N+](=O)[O-])s1)c1ccccc1	none (no result: Mot1-301 SUMO)
Cc1sc(NC(=O)CSC2=NCCS2)nc1-c1ccccc1	Mot1-301 SUMO 722.2 | Mot1 SUMO dose inactive
COc1ccccc1CNC(=O)[C@H](C)NC(=O)C1CCN(C(=O)[C@@H](N)CC(C)C)CC1	Mot1-301 SUMO 617.8 | Mot1 SUMO dose inactive
CN1CCN(C(=O)c2ccc3ccccc3c2)CC1	none
Cc1cccc(C(=O)Nc2cccc(C(=O)N/N=C/c3ccc4c(c3)OCO4)c2)c1	none
CCOc1ccc(N=C(C)C2=C(O)c3ccccc3C2=O)cc1	none

Screening results as filed in PubChem BioAssay.
